Compound activity as filed in PubChem.
esBAF inh = Bmi1 luciferase reporter increase in mESCs, primary screen, esBAF inhibitor project, mouse ES cells, Bmi1 luciferase knock-in, single point; 24 h; 100% = twice the neutral-well signal; reporter increase, % at 12.5 µM; 350,000 compounds, 2% hits; AID 602393, 2012; in the data active = activation above about 40%; inconclusive = no clear call, values can overlap the other calls;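 also: 0% = median of the plate's neutral control wells and 100% = double that signal; a rise in the Bmi1 reporter signal indicates esBAF inhibition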
HSF1 inh = HSF1 inhibitors in luciferase reporter cells, primary screen, cell-based, NIH3T3, luminescence | NIH3T3-HGL HSE-luciferase, MG132-induced, luminescence 8 h; hits give low values | 300,000 compounds, 0.77% hits | activity change, negative = inhibition, % at 7.5 µM (by protocol);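 active = more than half of replicate wells show activity change below -50%, luminescence cut by over half; inconclusive = some wells, but at most half, below -50%; inactive = no replicate well below -50%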;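 also: luciferase reports HSF-1 transcriptional activity via heat shock element; 0% = median of DMSO wells and -100% = zero luminescence signal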
Wnt act = Wnt/beta-catenin pathway activators, primary screen, cell-based, plate reader, single point; activation, % at 9.35 µM; Wnt/beta-catenin reporter cell assay, activator; 300,000 compounds, 1.2% hits; in the data active = activation above about 30%, passing the limit was not always enough; inconclusive = no clear call, values can overlap the other calls;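 also: 0% = neutral control wells and 100% = positive control wells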
HSF-1 act = HSF-1 activators, primary screen, NIH3T3-HGL cells, MG132 stress, luminescence, single point. AID 504408, 2011. 300,000 compounds, 1.7% hits. activation, % at 9 µM. NIH3T3-HGL HSF-1 luciferase reporter, 8 h; 100% = twice DMSO control signal;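 active = mean replicate activation of at least 50% with a set share of replicates each reaching 50%; inconclusive = only one of those two conditions met; inactive = mean below 50% and too few replicates reaching it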;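 also: 0% = median of the neutral control wells and 100% = twice that signal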
MITF act = activators of MITF-driven TRPM1 promoter reporter, primary screen, cell-based, SK-MEL-5, luciferase, single point; SK-MEL-5 TRPM1-promoter luciferase, 24 h; % of positive control, neutral wells = 0; activation, % at 12.5 µM; 300,000 compounds, 0.75% hits; AID 588334, 2011;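 active = mean activation of at least 80% with every replicate also reaching 80%; inconclusive = mean reaches 80% but some replicate falls short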;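 also: 0% = neutral control wells and 100% = parthenolide positive control wells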
An asterisk follows results filed as active; ? = inconclusive; . = no result shown. Hits are enriched below; roughly 3.8% of the tested compounds scored in any of these assays.

SMILES | esBAF inh | HSF1 inh | Wnt act | HSF-1 act | MITF act
O=C(COc1ccc(Cl)cc1)Nc1ccc(Cl)cn1 | 34 | 19 | . | 45 | 67
C[C@H]1CN([C@@H](C)CO)C(=O)c2cc(C#CC3(O)CCCC3)cnc2O[C@@H]1CN(C)C(=O)Cc1ccncc1 | -3 | . | . | . | .
Cc1ccc2nc(-c3ccc(SCC(=O)Nc4ccc5c(c4)OCCO5)nc3)[nH]c2c1 | . | 36 | . | 55* | ?
C[C@@H]1CN([C@@H](C)CO)C(=O)c2cc(-c3cccc(F)c3)cnc2O[C@H]1CN(C)C(=O)c1ccccn1 | 5 | . | . | . | .
Nc1c2c(nc3ccccc13)N(c1ccccc1)CC2 | 12 | -53* | . | -61 | 8
O=C(NC(=S)Nc1ccc(NC(=O)c2cccs2)cc1)c1cc2ccccc2o1 | . | -7 | . | 14 | -1
COc1cccc(CN(C)Cc2c(O)ccc3ccccc23)c1 | 3 | 80 | 0 | 97* | -14
O=C(C[C@H]1C=C[C@H](NC(=O)NC2CCCC2)[C@@H](CO)O1)NCc1ccc(F)cc1 | -2 | . | . | . | .
CCCC#Cc1cnc2c(c1)C(=O)N([C@@H](C)CO)C[C@@H](C)[C@H](CN(C)Cc1ccccc1F)O2 | -9 | . | . | . | .
CCOC(=O)NC(=S)Nc1ccc(OC)cc1 | 7 | 1 | -2 | -3 | 35
Cc1cc(C)nc(NC(=S)NC(=O)c2ccccc2)n1 | 27 | 3 | 3 | 5 | .
O=C(Nc1nc2ccccc2s1)c1cc2c(s1)-c1ccccc1OC2 | ? | 16 | 14 | 32 | 55
Cc1ccc(C(=O)NC2CCC(C)CC2)o1 (stereo not drawn) | 55* | 1 | 21 | 17 | 38
CCOC(=O)c1c(C)[nH]c(C(=O)COC(=O)C2=NNC(=O)CC2)c1C | -7 | -78* | -2 | -83 | -8
COc1ccc(NC(=S)N2CCC(c3ccccc3)C2)cc1 (stereo not drawn) | ? | 27 | ? | 48 | 108*
O=C(NC(=S)Nc1ccc(O)cc1)C1CCCC1 | 2 | . | 22 | . | 25
C[C@@H]1CCCCO[C@H](CN(C)C(=O)c2ccncc2)[C@H](C)CN([C@H](C)CO)C(=O)c2cc(NS(C)(=O)=O)ccc2O1 | -5 | . | . | . | .
Cc1cc(C(C)(C)C)oc1C(=O)N(CC(=O)NC1CCCC1)c1ccc(F)cc1 | -6 | -2 | -1 | 18 | -15
COCCNC(=O)C[C@H]1CC[C@@H]2[C@H](COc3ccc(NC(=O)C4CCOCC4)cc3C(=O)N2C)O1 | -7 | . | . | . | .
COC(=O)c1cnc2c(c(C)nn2C)c1OC | -8 | 19 | 0 | 59* | .
O=C(C[C@@H]1CC[C@@H](NC(=O)CN2CCOCC2)[C@H](CO)O1)NC1CCCCC1 | 2 | . | . | . | .
O=C(c1ccccc1)c1ccc(N2CCOCC2)c(F)c1 | 58* | -4 | 30 | 3 | 70
COc1ccc(CN(C)C[C@H]2Oc3ccc(NC(=O)CCC(F)(F)F)cc3C(=O)N([C@H](C)CO)C[C@@H]2C)cc1 | 2 | . | . | . | .
CO[C@@H](CN(C)S(=O)(=O)c1ccc(F)cc1)[C@H](C)CN([C@@H](C)CO)S(=O)(=O)c1cccc(Cl)c1 | -6 | . | . | . | .
OCc1c(OCc2cccc(F)c2)ccc2ccccc12 | 63* | 36 | 7 | 62* | 32
SMILES | esBAF inh | HSF1 inh | Wnt act | HSF-1 act | MITF act
Fc1ccc(CSc2nnc(-c3cnccn3)n2Cc2ccco2)cc1 | . | 19 | . | 30 | 12
Cc1ccc(O)c(/C=N/NC(=O)CN2CCCC2)c1 | -7 | -85* | 2 | -87 | .
CO[C@H]1CN(C)C(=O)c2cc(NS(=O)(=O)c3ccccc3C)ccc2OC[C@H](C)N(C)C[C@@H]1C | -3 | . | . | . | .
CN(c1ccccc1)c1nc2ccsc2c(=O)s1 | 47* | 11 | 7 | 17 | 99*
Cc1ccc2sc(NC(=O)C3CC3)nc2c1C | 63* | 15 | 22 | 42 | 37
C[C@H]1CN([C@@H](C)CO)C(=O)Cc2cc(NS(C)(=O)=O)ccc2O[C@@H]1CN(C)C(=O)Nc1ccccc1 | 4 | . | . | . | .
Cc1sc2c(c1C)C(=O)/C(=C\Nc1ccncc1)S(=O)(=O)N2C | . | -4 | 44* | 1 | .
COc1ccc(O)c(C(=O)/C=C/c2cc3ccccc3o2)c1 | -11 | 18 | 1 | 17 | -1
O=C(Cc1ccncc1)NCC[C@H]1CC[C@@H](NC(=O)C2CCC2)[C@@H](CO)O1 | 0 | . | . | . | .
